{"source": "PubChem BioAssay (EPA / NIEHS)", "note": "Activity calls are given as the source filed them. How the source made its calls: active means hit-call score of the fitted dose curve at least 0.9, where 1 is the maximum; inactive means score below 0.9.", "data": [{"experiment": "ATG_BRE_CIS: Attagene CIS-FACTORIAL HepG2 Assay for human Bone Morphogenetic Protein (BMP) Response Element (BRE) (AID 2282933)", "settings": "HepG2 BMP response element reporter, Attagene transcription factor profiling; actives raise or lower the signal", "description": "ATG_CIS is a cell-based, multiplexed-readout assay that uses HepG2, a human liver cell line, with measurements taken at 24 hours after chemical dosing in a 24-well plate.ATG_BRE_CIS is one of 52 assay component(s) measured or calculated from the ATG_CIS assay. It is designed to make measurements of mRNA induction, a form of inducible reporter, as detected with fluorescence intensity signals by Reverse transcription polymerase chain reaction (RT-PCR) and Capillary electrophoresis technology.Data from the assay component ATG_BRE_CIS was analyzed into 1 assay endpoint. This assay endpoint, ATG_BRE_CIS, was analyzed with bidirectional fitting relative to DMSO as the negative control and baseline of activity. Using a type of inducible reporter, measures of mRNA for gain or loss-of-signal activity can be used to understand the reporter gene at the transcription factor-level as they relate to the gene SMAD1. Furthermore, this assay endpoint can be referred to as a primary readout, because this assay has produced multiple assay endpoints where this one serves a reporter gene function. To generalize the intended target to other relatable targets, this assay endpoint is annotated to the dna binding intended target family, where the subfamily is Smad protein.\nHuman liver HepG2 cells are transiently transfected with multiple reporter transcription units (MRTUs) in 6-well plates using FuGene 6 reagent (Roche; 3 ml FuGene/1 mg DNA). The MRTU constructs are regulated by a cis-regulating element (promoter). […] A major difference between the CIS and TRANS system is that in CIS activities of endogenous TFs are measured, whereas the TRANS assay evaluates changes in activities of exogenous, chimeric NR-Gal4 proteins. […] At the end of 24 hour incubation, total RNA was isolated using TriZol reagent (Invitrogen). The isolated RNA is then reverse-transcribed using oligo(dT) primer and Mo-MLV reverse transcriptase (Invitrogen) with DNAse I (Ambion) treatment for 30 min. The one-tenth of the produced cDNA was amplified by PCR using Taq DNA polymerase (Invitrogen) and two reporter sequence-specific primers. The PCR products were fluorescently labeled by primer extension with 6-arboxyfluorescein (6-FAM) 5'-labeled reporter sequence-specific primer (2 min at 95 C, 20 s at 68 C and 10 min at 72 C) and these products were digested with 5U of HpaI (New England Biolabs) for 2h at 37 C. The fragments were purified using Qiaquick PCR columns (Qiagen), analyzed on an ABI 3130xL genetic analyzer (Applied Biosystems) with peak positions identified by using a set of X-rhodamine (ROX)-labeled MapMarker1000 molecular weight standards (BioVentures). The raw capillary electrophoresis data was processed using Attagraph software (Attagene).", "values": [{"smiles": "Cc1cccc(C)c1C", "outcome": "inactive"}, {"smiles": "CC1CCC2CC1C2(C)C", "note": "(stereo not given)", "outcome": "inactive"}, {"smiles": "O=[N+]([O-])c1cc(C(F)(F)F)ccc1Cl", "outcome": "inactive"}, {"smiles": "CN1Cc2c(N)cccc2C(c2ccccc2)C1", "note": "(stereo not given)", "outcome": "inactive"}, {"smiles": "CC1(C)[C@@H]2CC[C@@]1(C)[C@H](O)C2", "outcome": "inactive"}, {"smiles": "C=CC(=O)NCOCC(C)C", "outcome": "inactive"}, {"smiles": "O=C(O)c1snc(Cl)c1Cl", "outcome": "inactive"}, {"smiles": "C[C@]12CC[C@H]3[C@@H](CCC4=CC(=O)CC[C@@]43C)[C@@H]1CC[C@@H]2C(=O)CO", "AC50": "100 µM (active)"}, {"smiles": "OCCCCCO", "outcome": "inactive"}, {"smiles": "COCCOCCOCCOCCOCCO", "outcome": "inactive"}, {"smiles": "C#C[C@]1(O)CC[C@H]2[C@@H]3CCC4=Cc5oncc5C[C@]4(C)[C@H]3CC[C@@]21C", "outcome": "inactive"}, {"smiles": "CC1CCC(C(C)(C)O)CC1", "note": "(stereo not given)", "outcome": "inactive"}, {"smiles": "COC(C)CCO", "note": "(stereo not given)", "outcome": "inactive"}, {"smiles": "CCc1ccc(C=O)cc1", "outcome": "inactive"}, {"smiles": "CCCCCCCCCCCCCC(=O)O", "outcome": "inactive"}, {"smiles": "C=C(C)C(=O)OCc1ccccc1", "outcome": "inactive"}, {"smiles": "CC(C)c1ccc(C(C)C)cc1", "outcome": "inactive"}, {"smiles": "CCCCCC=CCC(=O)OC", "outcome": "inactive"}, {"smiles": "CCC(C)(O)CCC=C(C)C", "note": "(stereo not given)", "outcome": "inactive"}, {"smiles": "O=C(O)c1cn(C2CC2)c2cc(N3CCNCC3)c(F)cc2c1=O", "outcome": "inactive"}, {"smiles": "Cc1c(Cl)c(=O)oc2cc(O)ccc12", "outcome": "inactive"}, {"smiles": "O=P(c1ccccc1)(c1ccccc1)c1ccccc1", "outcome": "inactive"}, {"smiles": "CC1CC(OC(=O)c2ccccc2O)CC(C)(C)C1", "note": "(stereo not given)", "outcome": "inactive"}, {"smiles": "C=C(C)C(=O)O", "outcome": "inactive"}, {"smiles": "COc1cc2ncnc(Nc3cccc(Cl)c3)c2cc1OC", "outcome": "inactive"}, {"smiles": "COc1ccc(NC(=O)CC(C)=O)cc1", "outcome": "inactive"}, {"smiles": "CC1(C)CCC(C)(C)c2cc(C(=O)Nc3ccc(C(=O)O)cc3)ccc21", "outcome": "inactive"}, {"smiles": "CN(C)CCCN", "outcome": "inactive"}, {"smiles": "O=C(O)c1cccc(C(F)(F)F)c1", "outcome": "inactive"}, {"smiles": "CCCCCC(=O)OCCc1ccccc1", "outcome": "inactive"}, {"smiles": "O=C(O)c1ccc(C(=O)O)cc1", "outcome": "inactive"}, {"smiles": "O=C(O)c1cccc([N+](=O)[O-])c1", "outcome": "inactive"}, {"smiles": "CCCCCCCCCCCCCCCC(=O)O", "outcome": "inactive"}, {"smiles": "CNCCCC12CCC(c3ccccc31)c1ccccc12", "outcome": "inactive"}, {"smiles": "Cc1cccc(Nc2ccccc2C(=O)O)c1C", "outcome": "inactive"}, {"smiles": "O=S(=O)(O)c1ccc(O)c2ncccc12", "outcome": "inactive"}, {"smiles": "O=C(O)c1cn(-c2ccc(F)cc2)c2cc(N3CCNCC3)c(F)cc2c1=O", "outcome": "inactive"}, {"smiles": "C=O", "outcome": "inactive"}, {"smiles": "CNC[C@H](O)c1cccc(O)c1", "outcome": "inactive"}, {"smiles": "CCOc1ccccc1OCC", "outcome": "inactive"}]}]}
